Test results as given in the supplement of paper PMC7057948, “A genome-wide approach for identification and characterisation of metabolite-inducible systems” (Nature Communications, 2020).

These compounds were tested on NahR/P_H16_RS08125 salicylate biosensor (pEH042) (assay: relative induction of RFP reporter vs primary effector (background-corrected); higher = stronger activation of the biosensor). Conditions: inducer concentration 5 mM; 6 h; Cupriavidus necator H16; minimal medium + 0.4% gluconate.
Protocol: (§1)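 C. necator H16 strains, each carrying one of 21 transcription factor/inducible promoter–mRFP biosensor plasmids, were grown in minimal medium in 96-well plates (robotic platform). Each was exposed to 46 structurally or metabolically related compounds at 5 mM at 30 °C. OD-normalised RFP fluorescence was read 6 h later and expressed as relative induction (%) = 100 × (FL compound − FL uninduced)/(FL primary inducer − FL uninduced); mean of n=4.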
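Also: RFP excited at 585 nm with emission read at 620 nm, culture medium blanks subtracted from fluorescence and absorbance prior to normalisation.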

Row | Compound | relative induction of RFP reporter
1 | Oc1ccccc1O [catechol] | 0.0978%
2 | Oc1ccc(O)cc1 [hydroquinone] | 0.108%
3 | NC(=O)CC[C@H](N)C(=O)O [L-glutamine] | 0.00325%
4 | Cn1c(=O)c2c(ncn2C)n(C)c1=O [caffeine] | 0.0392%
5 | O=CC(=O)O [glyoxylate] | 0.0197%
6 | NCC(O)C(=O)O (stereo unspecified) [3-amino-2-hydroxypropanoate] | 0.0227%
7 | O=C(O)C(O)c1ccccc1 (stereo unspecified) [mandelic acid] | -0.000243%
8 | O=C(O)C(O)C(=O)O [tartronic acid] | 0.00865%
9 | N[C@@H](Cc1c[nH]c2ccccc12)C(=O)O [L-tryptophan] | 0.00282%
10 | CCC(=O)O [propanoate] | -0.000302%
11 | CC(N)CC(=O)O (stereo unspecified) [3-aminobutanoate] | 0.00216%
12 | CCCC(=O)O [butyric acid] | -0.000826%

Each compound was assayed on OapR/P_H16_RS01330 beta-alanine biosensor (pEH147) in the same assay as above. Conditions: inducer concentration 5 mM; 6 h; Cupriavidus necator H16; minimal medium + 0.4% gluconate.
Protocol: as §1

Row | Compound | relative induction of RFP reporter
13 | Oc1ccccc1O [catechol] | -1.89%
14 | Oc1ccc(O)cc1 [hydroquinone] | 0.00669%
15 | NC(=O)CC[C@H](N)C(=O)O [L-glutamine] | -0.494%
16 | Cn1c(=O)c2c(ncn2C)n(C)c1=O [caffeine] | 0.545%
17 | O=CC(=O)O [glyoxylate] | 0.146%
18 | NCC(O)C(=O)O (stereo unspecified) [3-amino-2-hydroxypropanoate] | 33.2%
19 | O=C(O)C(O)c1ccccc1 (stereo unspecified) [mandelic acid] | 0.364%
20 | O=C(O)C(O)C(=O)O [tartronic acid] | 0.0759%
21 | N[C@@H](Cc1c[nH]c2ccccc12)C(=O)O [L-tryptophan] | -0.39%
22 | CCC(=O)O [propanoate] | -1.95%
23 | CC(N)CC(=O)O (stereo unspecified) [3-aminobutanoate] | 57.8%
24 | CCCC(=O)O [butyric acid] | -0.94%

The compounds below were run on PcaQ/P_H16_RS30145 3,4-dihydroxybenzoate biosensor (pEH161) in the same assay as above. Conditions: inducer concentration 5 mM; 6 h; Cupriavidus necator H16; minimal medium + 0.4% gluconate.
Protocol: as §1

Row | Compound | relative induction of RFP reporter
25 | Oc1ccccc1O [catechol] | 0.794%
26 | Oc1ccc(O)cc1 [hydroquinone] | 0.229%
27 | NC(=O)CC[C@H](N)C(=O)O [L-glutamine] | -0.146%
28 | Cn1c(=O)c2c(ncn2C)n(C)c1=O [caffeine] | 0.0177%
29 | O=CC(=O)O [glyoxylate] | 0.0806%
30 | NCC(O)C(=O)O (stereo unspecified) [3-amino-2-hydroxypropanoate] | -0.0272%
31 | O=C(O)C(O)c1ccccc1 (stereo unspecified) [mandelic acid] | 0.0192%
32 | O=C(O)C(O)C(=O)O [tartronic acid] | -0.0557%
33 | N[C@@H](Cc1c[nH]c2ccccc12)C(=O)O [L-tryptophan] | -0.161%
34 | CCC(=O)O [propanoate] | -0.275%
35 | CC(N)CC(=O)O (stereo unspecified) [3-aminobutanoate] | 0.0297%
36 | CCCC(=O)O [butyric acid] | 0.636%
